# PubChem BioAssay (NCATS)
# Several values for one entry are separate records, joined by “and”; a condition that tells them apart may be missing. Equal entries are not always repeated. Unmarked numbers belong to inactive results. Inconclusive results are not listed. Activity calls are given as the source filed them. Unless noted, calls follow the shape of the dose curve; as a rule, active = well fitted curve in the direction sought with a large enough effect; inconclusive = small, poorly fitted or top-dose-only effect, or another doubt; inactive = no such curve, though single readings can be large; an effect the other way counts as inactive or inconclusive.
# Columns and labels:
# [1] = Cell Viability - BJ (AID 421; calls by dose curve;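 also: potency is read from the fitted curve at half-maximal effect; cells exposed to compound for 40 hours at 37 °C before readout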); conditions: BJ fibroblast viability, qHTS
# Summary of the method: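 Normal human BJ foreskin fibroblasts, 1500/well in complete medium, treated 40 hr at 37 °C. Cellular ATP by CellTiter-Glo luminescence; normalized to DMSO and 100 uM tamoxifen, AC50 from Hill fit.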
# [2] = Cell Viability - MRC5 (AID 434; calls by dose curve;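 also: potency is read from the fitted curve at half-maximal effect; potency reflects cytotoxicity seen as loss of intracellular ATP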); conditions: MRC5 lung fibroblast viability, qHTS
# Summary of the method: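 MRC5 normal human lung fibroblasts, 1500 cells/well, exposed to compound for 40 hr at 37 C. Cellular ATP was read by CellTiter-Glo luminescence; data normalized to DMSO and 100 uM tamoxifen, with AC50 from Hill fits.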
# [3] = Cell Viability - SK-N-SH (AID 435; calls by dose curve;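 also: potency is read from the fitted curve at half-maximal effect; compound exposure lasted 40 h at 37 °C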); conditions: SK-N-SH neuroblastoma cell viability qHTS
# Summary of the method: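 Luminescent ATP signal served as the viability read-out after 40 hours of compound treatment of human neuroblastoma SK-N-SH cells. Concentration-response data, scaled between DMSO and 100 uM tamoxifen, gave AC50 values by standard Hill modeling.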
# [4] = Cell Viability - N2a (AID 540); conditions: N2a mouse neuroblastoma cell viability; activity change, negative = cytotoxicity: at 92.2 µM (top of the series); also: potency is read from the fitted curve at half-maximal effect; nearly all actives have a fitted effect of over 45% in size
# Summary of the method: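 Mouse neuroblastoma N2a cells (1500/well) were preincubated 5 hr at 37 °C, then exposed to compounds for 40 hr at 37 °C in complete medium. Viability was read as intracellular ATP by CellTiter-Glo luminescence; AC50 from Hill fits.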
# [5] = Cell Viability - SH-SY5Y (AID 544); conditions: SH-SY5Y neuroblastoma cell viability; viability change, negative = cytotoxic: at 92.2 µM (top of the series); also: potency is read from the fitted curve at half-maximal effect; nearly all actives have a fitted effect of over 55% in size
# Summary of the method: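 Human neuroblastoma SH-SY5Y cells (1500/well) in complete medium were exposed to compounds for 40 hr at 37 °C; intracellular ATP was then quantified by CellTiter-Glo luminescence after 20 min at room temperature. AC50 came from Hill-equation concentration-response fits.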
# [6] = Cell Viability - Renal Proximal Tubule (AID 545); conditions: renal proximal tubule cells viability, primary cells of rat origin; activity change, negative = cytotoxicity: at 91.7 µM (top of the series); also: nearly all actives have a fitted effect of over 40% in size; also: potency is read from the fitted curve at half-maximal effect
# Summary of the method: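 Luminescent ATP signal (CellTiter-Glo) served as the viability read-out after 40 hr compound exposure of freshly isolated rat proximal tubule cells at 37 °C. Concentration-dependent ATP loss was fitted with the Hill equation to give AC50.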
# [7] = Cellular Toxicity (caspase-3) HepG2 (AID 654); conditions: HepG2 caspase-3 activation, luminescence; series mostly up to 92.2 µM;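 also: cells exposed to compound for 16 hours before reading; 0% = DMSO alone and 100% = caspase signal from 100 µM tamoxifen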
# Summary of the method: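 HepG2 cells (1500/well) in complete medium were treated with compounds for 16 hr at 37 °C. Caspase-3/7 activity was then read as luminescence from peptide-aminoluciferin cleavage. AC50 came from Hill fits, normalized to DMSO and 100 uM tamoxifen.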
# [8] = Cellular Toxicity (caspase-3) HUV-EC-C (AID 656); conditions: HUV-EC-C cells, caspase-3 activation (apoptosis); series mostly up to 92.2 µM
# Summary of the method: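 qHTS; HUV-EC-C, 1000 cells/well; 5 hr settle, 16 hr cmpd, 37°C; Caspase-Glo 3/7, 20 min RT; luminescence. Norm: DMSO = 0%, tamoxifen 100 uM = 100%. Hill-fit AC50.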
# [9] = Cellular Toxicity (caspase-3) Mesangial (AID 660); conditions: mesangial cells, normalized: DMSO 0%, 100 µM tamoxifen 100%; at 91.7 µM (top of the series);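 also: cells exposed to compound for 16 h before the caspase read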
# Summary of the method: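 Human renal glomerular mesangial cells (1000/well) were treated with compounds for 16 h at 37 °C in complete medium, then caspase 3/7 activity was read by Caspase-Glo luminescence. Data were normalized to DMSO and 100 uM tamoxifen; AC50 from Hill fits.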
# [10] = Cellular Toxicity (caspase-3) N2a (AID 665); conditions: N2a cells, luminescence; Potency: caspase-3 activation; series mostly up to 92.2 µM;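 also: compound exposure lasted 16 h at 37 °C before readout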
# Summary of the method: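 Mouse N2a neuroblastoma cells (1500/well) were treated with compounds for 16 h at 37 °C, then caspase-3/7 activity was read by Caspase-Glo luminescence after 1 h at room temperature. Data were normalized to DMSO and 10 uM staurosporine; AC50 from Hill fits.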
# [11] = Cellular Toxicity (caspase-3) Renal Proximal Tubule (AID 667); conditions: renal proximal tubule cells, primary cells freshly taken from rat, solvent-only wells 0%, staurosporine 100%; series mostly up to 91.7 µM;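 also: cells exposed to compound for 16 hours at 37 °C before detection; 0% = DMSO basal and 100% = 10 µM staurosporine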
# Summary of the method: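 AC50 derived by standard Hill fit of concentration-response data, normalized between DMSO basal and 10 uM staurosporine as 100% stimulation. Cells: primary rat kidney proximal tubule, 16 h treatment at 37 °C.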
# [12] = target: Cytochrome P450 3A4 (Homo sapiens) (UniProt P08684); test: qHTS Assay for Inhibitors and Substrates of Cytochrome P450 3A4 (AID 884); conditions: recombinant CYP3A4, Luciferin-PPXE luminescence; series mostly up to 57.1 µM; also: nearly all actives have a fitted effect of over 50% in size; also: potency is read from the fitted curve at half-maximal effect; as to activity change, negative = inhibition: % is scaled to controls: 0 for no effect and ±100 for the full control effect
# Summary of the method: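 20 nM human CYP3A4 with 25 uM Luciferin-PPXE (at KM) in 200 mM KPO4, preincubated 10 min with compound; NADPH regeneration started a 60 min RT reaction. Luciferin detected by luminescence, normalized to 57 uM ketoconazole as full inhibition.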
# [13] = target: Cytochrome P450 3A4 (Homo sapiens) (UniProt P08684); test: qHTS Assay for Activators of Cytochrome P450 3A4 (AID 885); conditions: recombinant CYP3A4, Luciferin-PPXE luminescence, 60 min; series mostly up to 57.1 µM; also: nearly all actives have a fitted effect of over 65% in size
# Summary of the method: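 Human CYP3A4 (20 nM) with Luciferin-PPXE at 25 uM (its KM) in 200 mM KPO4; 10 min compound preincubation, then NADPH regeneration and 60 min reaction at RT. Luciferin read by luminescence; normalized to 57 uM ketoconazole full inhibition.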
# [14] = target: Peroxisome proliferator-activated receptor alpha (Homo sapiens) (UniProt Q07869); test: qHTS assay for small molecule agonists of the peroxisome proliferator-activated receptor alpha (PPARalpha) signaling pathway (AID 651778); conditions: PathHunter PPARalpha complementation, chemiluminescence, 6 h; max response: stronger effect = higher value; also: % of control where 0% means no effect
# Summary of the method: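 Enzyme-fragment complementation assay in which ligand-bound PPARalpha translocates and forms an active enzyme that generates chemiluminescence. Cells were plated overnight, exposed to compound for 6 hr at 37 C, and then given detection reagent for 60 min at room temperature.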
# [15] = qHTS assay for cell viability of HEK293 cells (AID 743288); conditions: ATP luminescence (CellTiter-Glo), 18 h; max response: stronger effect = lower value; also: potency is read from the fitted curve at half-maximal effect; nearly all actives have a fitted effect of over 50% in size
# Summary of the method: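 HEK293 parental, 2,000 cells/well; ≥5 h pre-incubation 37 C; pintool compound addition; 18 h, 37 C; CellTiter-Glo 30 min RT; luminescence read.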
# [16] = qHTS assay for cell viability of the p53RE-bla HCT-116 cell line (AID 743292); conditions: p53RE-bla HCT-116 viability, ATP luminescence, 16 h; series mostly up to 95 µM; also: nearly all actives have a fitted effect of over 55% in size; also: potency is read from the fitted curve at half-maximal effect; as to activity change, negative = cytotoxicity: % is scaled to controls: 0 for no effect and ±100 for the full control effect
# Summary of the method: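 Compound-exposed HCT-116 (p53RE-bla) cells, 4,000 per well, were kept 16 h at 37 C following a 5 h preincubation. Cell number was estimated from total ATP by CellTiter-Glo luminescence read after 30 min at room temperature.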
# [17] = NFAT Signaling Pathway (AID 444; active = well fitted curve in either direction with a large enough effect, not every such curve was filed as active;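 also: carbachol stimulus at about its EC50 of 1 µM final; % is scaled to controls: 0 for no effect and ±100 for the full control effect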); conditions: Jurkat NFAT-bla M1, carbachol, beta-lactamase ratio, 5 h; at 17.2 µM (top of the series) unless noted
# Summary of the method: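 Jurkat cells with NFAT-driven β-lactamase reporter and co-expressed M1 receptor, stimulated with carbachol (final 1 uM, ~EC50), compound titration, 5 h at 37 °C. CCF4 loaded 1 h at RT; 460/530 nm ratio gave %activity and AC50.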
# [18] = Stat Signaling Pathway (AID 446; active = well fitted curve in either direction with a large enough effect, not every such curve was filed as active;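 also: ME-180 cervical cancer cells given 40 pM IL-6 alongside compound; SIE-controlled beta-lactamase reporter measured as 460/530 nm FRET emission ratio; % is scaled to controls: 0 for no effect and ±100 for the full control effect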); conditions: ME-180 SIE beta-lactamase reporter, IL-6 stimulated, 5 h; at 17.2 µM (top of the series) unless noted
# Summary of the method: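 ME-180 cells carrying a SIE-driven beta-lactamase reporter are stimulated with 40 pM IL-6 for 5 h at 37C in the presence of compound. The 460/530 nm FRET substrate ratio is read after 2.5 h at RT. Data are normalised to 300 pM IL-6 and to 125 nM JAK inhibitor controls.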
# [19] = target: Glucocorticoid receptor (Homo sapiens) (UniProt P04150); test: GR-GFP Redistribution (AID 450;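 active = compounds whose dose series gives a full or clear partial fitted curve of increased nuclear translocation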; also: potency is read from the fitted curve at half-maximal effect); conditions: U2OS GR-GFP nuclear translocation, laser cytometry, 2 h; series mostly up to 20.6 µM
# Sequence of Glucocorticoid receptor (Homo sapiens) (P04150 whole entry, looked up): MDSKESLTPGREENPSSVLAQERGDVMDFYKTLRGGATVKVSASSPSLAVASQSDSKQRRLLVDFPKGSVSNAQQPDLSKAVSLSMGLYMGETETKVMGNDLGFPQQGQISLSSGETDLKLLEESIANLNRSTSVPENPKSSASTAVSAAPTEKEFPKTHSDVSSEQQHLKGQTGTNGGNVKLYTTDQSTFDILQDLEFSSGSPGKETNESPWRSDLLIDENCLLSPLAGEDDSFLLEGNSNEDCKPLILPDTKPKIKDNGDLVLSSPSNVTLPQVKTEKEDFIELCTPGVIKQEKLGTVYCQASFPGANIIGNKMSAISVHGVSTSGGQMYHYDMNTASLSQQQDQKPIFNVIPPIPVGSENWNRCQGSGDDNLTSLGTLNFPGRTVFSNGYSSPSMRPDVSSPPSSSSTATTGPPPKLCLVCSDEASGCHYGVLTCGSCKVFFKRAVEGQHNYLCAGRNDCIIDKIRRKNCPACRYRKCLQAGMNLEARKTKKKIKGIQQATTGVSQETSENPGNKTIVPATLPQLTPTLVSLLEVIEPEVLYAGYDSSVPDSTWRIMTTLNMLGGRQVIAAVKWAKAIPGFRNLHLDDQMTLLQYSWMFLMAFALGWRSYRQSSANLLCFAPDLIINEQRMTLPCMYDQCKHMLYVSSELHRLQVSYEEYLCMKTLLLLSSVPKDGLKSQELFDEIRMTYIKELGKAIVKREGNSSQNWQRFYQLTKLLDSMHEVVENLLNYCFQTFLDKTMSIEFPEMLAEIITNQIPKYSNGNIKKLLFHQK
# Sequence of Peroxisome proliferator-activated receptor alpha (Homo sapiens) (Q07869 whole entry, looked up, the tested form may be a part): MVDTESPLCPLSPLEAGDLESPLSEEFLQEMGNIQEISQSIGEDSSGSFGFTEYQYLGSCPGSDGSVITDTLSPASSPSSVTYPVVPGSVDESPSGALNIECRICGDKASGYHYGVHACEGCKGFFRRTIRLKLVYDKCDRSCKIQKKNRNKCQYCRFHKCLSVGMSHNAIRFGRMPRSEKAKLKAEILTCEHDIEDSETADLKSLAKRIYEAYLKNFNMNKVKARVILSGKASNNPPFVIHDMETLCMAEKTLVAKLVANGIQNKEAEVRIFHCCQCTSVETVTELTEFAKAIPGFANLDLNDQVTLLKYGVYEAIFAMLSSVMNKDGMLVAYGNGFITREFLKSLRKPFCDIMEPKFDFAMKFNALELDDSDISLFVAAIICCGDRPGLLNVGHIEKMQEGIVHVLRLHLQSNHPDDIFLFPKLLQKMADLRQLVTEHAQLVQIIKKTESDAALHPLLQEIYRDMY
# Sequence of Cytochrome P450 3A4 (Homo sapiens) (P08684 whole entry, looked up): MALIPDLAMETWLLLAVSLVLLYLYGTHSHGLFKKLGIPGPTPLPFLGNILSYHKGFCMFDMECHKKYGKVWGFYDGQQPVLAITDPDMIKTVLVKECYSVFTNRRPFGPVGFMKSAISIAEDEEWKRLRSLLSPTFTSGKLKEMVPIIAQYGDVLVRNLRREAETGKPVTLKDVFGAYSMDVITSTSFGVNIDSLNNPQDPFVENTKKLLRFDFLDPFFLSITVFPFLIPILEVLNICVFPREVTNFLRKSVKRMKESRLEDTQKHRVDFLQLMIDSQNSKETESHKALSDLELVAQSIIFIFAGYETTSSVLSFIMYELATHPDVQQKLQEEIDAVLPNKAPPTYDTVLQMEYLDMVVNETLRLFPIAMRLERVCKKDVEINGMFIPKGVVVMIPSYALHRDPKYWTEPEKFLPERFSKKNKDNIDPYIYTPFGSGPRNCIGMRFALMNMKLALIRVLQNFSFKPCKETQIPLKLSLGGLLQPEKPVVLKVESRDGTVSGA
structure (smiles),measurement,setting,value
CCC(C)Nc1ccc(NC(C)CC)cc1 (configuration not stated),Potency,[1],14 µM (active)
same,Potency,[2],20.7 µM (active)
same,Potency,[3],8.73 µM (active)
same,Potency,[4],15.8 µM (active)
same,Potency,[5],5.01 µM (active)
same,"activity change, negative = cytotoxicity",[6],-100% (active)
same,Potency,[7],inactive
same,Potency,[8],inactive
same,caspase-3 activation,[9],-4.04%
same,Potency,[10],inactive
same,outcome,[11],inactive
same,Potency,[12],15.8 µM (active)
same,Potency,[13],inactive
same,max response,[14],-4.78% and -5%
same,Potency,[15],28.2 µM (active)
same,Potency,[16],35.5 µM (active) and 28.2 µM (active)
CCOc1ccc(CC2CC(=O)NC2=O)cc1 (configuration not stated),"activity change, negative = inhibition",[17],-5.51%
same,"activity, negative = inhibition",[18],-1.04%
same,Potency,[19],> 20.6 µM
CC(=O)Nc1ccc(C(=O)CCl)cc1,Potency,[1],36.2 µM (active)
same,Potency,[3],15.6 µM (active)
same,Potency,[4],25.1 µM (active)
same,Potency,[5],3.16 µM (active)
same,Potency,[6],31.6 µM (active)
same,Potency,[7],inactive
same,Potency,[8],inactive
same,caspase-3 activation,[9],-4.19%
same,Potency,[10],inactive
same,outcome,[11],inactive
same,Potency,[12],inactive
same,max response,[14],-5.76% and -2.53%
same,Potency,[15],22.4 µM (active) and 25.1 µM (active)
same,Potency,[16],inactive
CSc1nc(C)cc(OCCNS(=O)(=O)c2cc(C)ccc2C)n1,"activity change, negative = inhibition",[17],-2.9%
same,"activity, negative = inhibition",[18],1.66%
same,Potency,[19],> 20.6 µM
N/C(CCCN1CCCCC1)=N/O,"activity change, negative = inhibition",[17],-3.1%
same,"activity, negative = inhibition",[18],-0.379%
same,Potency,[19],> 20.6 µM
C=CCOC(=O)C1=C(C)NC(SCC(=O)N(CC)CC)=C(C#N)C1c1ccccc1 (configuration not stated),"activity change, negative = inhibition",[17],2.35%
same,"activity, negative = inhibition",[18],-2.74%
same,Potency,[19],> 20.6 µM
COc1ccc(-c2nn3c(C4CCCCC4)nnc3s2)cc1OC,"activity change, negative = inhibition",[17],-3.44%
same,"activity, negative = inhibition",[18],16.5%
same,Potency,[19],> 20.6 µM
CCOP(=O)(c1ccccc1)c1nc(-c2ccc(F)cc2)oc1N1CCCCC1 (configuration not stated),"activity change, negative = inhibition",[17],3.09%
same,"activity, negative = inhibition",[18],4.79%
same,Potency,[19],> 20.6 µM
CC(C)(C)n1cnc2cc(NS(=O)(=O)c3ccc(Br)cc3)ccc21,"activity change, negative = inhibition",[17],-27.1%
same,"activity, negative = inhibition",[18],-28%
same,Potency,[19],> 20.6 µM
Cc1ccc(OCC(O)CNS(=O)(=O)c2ccccc2C(=O)O)cc1 (configuration not stated),"activity change, negative = inhibition",[17],6.08%
same,"activity, negative = inhibition",[18],4%
same,Potency,[19],> 20.6 µM
Cc1ccc(S(=O)(=O)NCC(=O)OCN2C(=O)c3ccccc3C2=O)cc1,"activity change, negative = inhibition",[17],-25.1%
same,"activity, negative = inhibition",[18],9.1%
same,Potency,[19],> 20.6 µM
Cc1nc(NCCN)c(C#N)c2c1COC(C)(C)C2,"activity change, negative = inhibition",[17],-1.13%
same,"activity, negative = inhibition",[18],7.79%
same,Potency,[19],> 20.6 µM
COc1ccc(CC(=O)Nc2cccc(-c3nnc(-c4ccco4)o3)c2)cc1,"activity change, negative = inhibition",[17],29.9%
same,"activity, negative = inhibition",[18],-27.7%
same,Potency,[19],> 20.6 µM
CCCc1[nH]nc2c1C(c1c(C)nn(-c3ccccc3)c1Cl)C(C#N)=C(N)O2 (configuration not stated),"activity change, negative = inhibition",[17],14.9%
same,"activity, negative = inhibition",[18],-29.6%
same,Potency,[19],> 20.6 µM
CCCn1c(SCC(N)=O)nc2c(c1=O)C1(CCCC1)Cc1ccccc1-2,"activity change, negative = inhibition",[17],-22.4%
same,"activity, negative = inhibition",[18],-8.32%
same,Potency,[19],> 20.6 µM
O=C(c1ccc2c3c(cccc13)C(=O)N(O)C2=O)N1CCCCC1,"activity change, negative = inhibition",[17],0.433%
same,"activity, negative = inhibition",[18],22.1%
same,Potency,[19],> 20.6 µM
